{
  "source": "PubChem BioAssay AID686935",
  "about": "(National Center for Advancing Translational Sciences (NCATS), 2013)",
  "test": "qHTS Assay for Lipid Storage Modulators: CytotoxicityAssay against Probe and Analogs",
  "description": "Storing lipids as a reservoir for energy or the anabolism of elementary metabolites is a common feature of probably all cells and is conserved from bacteria to humans. The universal cellular lipid storage organelle is the so-called lipid storage droplet (LD). Although ubiquitous, LDs share a simple structure composed of a hydrophobic core that harbors the storage lipids, which is shielded by a droplet-specific phospholipid monolayer to which proteins are attached. The current model of LD biogenesis involves an incorporation of the lipid core into the membrane leaflets of the endoplasmic reticulum (ER) followed by a subsequent budding-like maturation of a LD, which ultimately pinches off. Once released, LD volume can increase by localized lipogenesis or fusion of existing droplets. Storage lipids are re-mobilized enzymatically by lipase activity. Lipase regulation in the adipocyte is heavily studied and involves multiple components including catecholamine signaling, the LD-associated proteins Perilipin and comparative gene identification-58 (CGI-58) and at least two lipases named hormone sensitive lipase (HSL) and adipocyte triglyceride lipase (ATGL). LD regulation outside of the adipocyte is poorly understood and only few components are known. However, there is an urgent need to learn more about ectopic fat depots as mislocalized storage of lipids, for example in the liver or muscle, is an eminent health problem associated with insulin resistance or the metabolic syndrome. We developed a laser-scanning cytometer assay to enable 1,536-well screening and combined the results of the small molecules screen with an RNAi database based on lipid storage. In this assay we tested analogs of the probe in a cytotoxicity assay. NIH Molecular Libraries Probe Production Centers Network [MLPCN] NIH Chemical Genomics Center [NCGC] MLPCN Grant: MH085686 Assay Submitter (PI): Mathias Beller, Max-Planck-Institut fur Biophysikalische Chemie\n3T3-L1 cells were obtained from ATCC (CL-173). Pre-adipocyte medium (PM-1),differentiation medium (DM-2) and after adipocyte medium (AM-1) were purchased from Zen-Bio (# PM-1-L1, DM-2-L1, AM-1-L1). […] of PM-1containing 3,000 cells was dispensed into each well of a 96-well plate (Corning, #3340), and the assay plates were incubated at 37 °C, 95% humidity and 5% CO2 for 3-5 days. The differentiation of pre-adipocyte to adipocyte was induced by removing the pre-adipocyte medium and replacing with […] of differentiation medium. […] of compounds at different concentrations dissolved in differentiation medium were added to the assay plates, along with medium exchange for differentiation to test their effects on adipocyte differentiation. The final DMSO concentration was 0.5%. Triacsin C (Sigma-Aldrich T-4540), an inhibitor of long-chain fatty acyl CoA synthetase that blocks synthesis of triglycerides, was used as a positive control for lipid under-storage. After 3 days, differentiation medium was replaced with 200ul of adipocyte maintenance medium and assay plates were incubated for 4 days. Cells were then fixed using4% of paraformaldehyde in PBS for 30 minutes at room temperature, washed 3 times with PBS buffer. Finally, the cells were stained using […] of PBS containing BODIPY lipid dye 493/530 (1:2000 -, Life Technologies, # D-3922), Hoechst 33342 (1:1000, Life Technologies, #H3570) and CellMask deep red dye (1:10,000 , Life Technologies, #H32721). Images were acquired using InCell 2000 (GE), number of cells, number of lipids, size of lipids and cells were analysis using GE Investigator software.",
  "note": "Inconclusive results are not listed. The source made the active and inactive calls. Calls come from the whole dose curve; as a rule, active = well fitted curve in the direction sought with a large enough effect; inconclusive = small, poorly fitted or top-dose-only effect, or another doubt; inactive = no such curve, though single readings can be large or run the other way.",
  "data": [
    {"compound": "CCOc1ccc(CCNC(=O)c2cc3sccc3n2CCN(C)C)cc1OCC", "values": [
      {"measurement": "outcome", "result": "inactive"}
    ]},
    {"compound": "CCOc1ccc(CCNC(=O)c2cc3ccccc3n2Cc2ccccn2)cc1OCC", "values": [
      {"measurement": "outcome", "result": "inactive"}
    ]},
    {"compound": "CCOc1ccc(CCNC(=O)c2cc3ccccc3n2Cc2cccc(C)n2)cc1OCC", "values": [
      {"measurement": "outcome", "result": "inactive"}
    ]},
    {"compound": "CCOc1ccc(CCNC(=O)c2cc3sccc3n2Cc2ccc(F)cc2F)cc1OCC", "values": [
      {"measurement": "outcome", "result": "inactive"}
    ]},
    {"compound": "CCOc1ccc(CCNC(=O)c2cc3cccnc3n2Cc2cccc(C)n2)cc1OCC", "values": [
      {"measurement": "outcome", "result": "inactive"}
    ]},
    {"compound": "CCOC(=O)C1CCN(C(=O)C2(NC(=O)Nc3ccccc3Cl)CCCC2)CC1", "values": [
      {"measurement": "outcome", "result": "inactive"}
    ]},
    {"compound": "CCOc1ccc(CCNC(=O)c2cc3ccccc3n2CCN2CCOCC2)cc1OCC", "values": [
      {"measurement": "outcome", "result": "inactive"}
    ]},
    {"compound": "CCOc1ccc(CCNC(=O)c2cc3ncccc3n2Cc2cccc(C)n2)cc1OCC", "values": [
      {"measurement": "outcome", "result": "inactive"}
    ]}
  ]
}
